Results reported in PubChem BioAssay (NCATS).
Inconclusive results are not listed. Active and inactive are the calls of the source. The call rests on the fitted dose curve.

Assay: S16 Schwann cell PMP22 intronic element beta-lactamase assay (AID 624044); further: nearly all actives have a fitted effect of over 15% in size;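 on ratio activity, negative = inhibition: 0% = DMSO and -100% = potassium clavulanate positive control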
Settings: S16 rat Schwann cells, PMP22 element beta-lactamase FRET, 24 h; series mostly up to 38.3 µM; ratio activity, negative = inhibition: at the top concentration
In short: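 Rat S16 Schwann cells with beta-Lac driven by a PMP22 intronic element, compound-treated 24 h at 37 °C. LiveBLAzer FRET B/G read: 460 nm normalized to potassium clavulanate vs DMSO; 535 nm FRET as viability; concentration-effect curves classified.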
Potency means the concentration at half of the fitted maximal effect.

Row | SMILES | Potency | ratio activity, negative = inhibition
1 | COCC(=O)O[C@]1(CCN(C)CCCc2nc3ccccc3[nH]2)CCc2cc(F)ccc2[C@@H]1C(C)C | 25.1 µM (active) | –
2 | c1cc(CN2CCCCC2)cc(OCCCNc2nc3ccccc3s2)c1 | – | -12.4% (inactive)
3 | Cc1nc2ccccn2c(=O)c1CCN1CCC(C(=O)c2ccc(F)cc2)CC1 | – | -8.52% (inactive)
4 | CCCCCCCC/C=C\CCCCCCCC(=O)NCc1ccc(O)c(OC)c1 | 12.6 µM (active) | –
5 | COCCOC(=O)C1=C(C)NC(C)=C(C(=O)OC(C)C)C1c1cccc([N+](=O)[O-])c1 (stereo unspecified) | – | -6.26% (inactive)
6 | CC(=O)OCC1=C(C(=O)O)N2C(=O)[C@@H](NC(=O)Cc3cccs3)[C@H]2SC1 | – | 1.59% (inactive)
7 | CCN(CC)CC(=O)Nc1c(C)cccc1C | – | -0.335% (inactive)
8 | O=C(CCNNC(=O)c1ccncc1)NCc1ccccc1 | – | -1.27% (inactive)
9 | CNCCC(Oc1ccccc1OC)c1ccccc1 (stereo unspecified) | – | -6.16% (inactive)
10 | COc1cc2c(cc1OC)-c1cc(=Nc3c(C)cc(C)cc3C)n(C)c(=O)n1CC2 | 22.4 µM (active) | –
11 | CCCN1C[C@H](CSC)C[C@@H]2c3cccc4[nH]cc(c34)C[C@H]21 | – | -5.06% (inactive)
